Bioassay records deposited in PubChem BioAssay by The Scripps Research Institute Molecular Screening Center.
Rows were chosen to be rich in hits. Some 0.84% of all compounds tested hit in one or more screens of this group.
SRC1 inh: human NCOA1 inhibition; HEK293 GAL4-SRC1 luciferase reporter, luminescence; inhibition, % at 3.6 µM; 0.12% of 360,000 active;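 active means inhibition above the campaign mean plus 3 SD, with each screening campaign given its own cutoff, cut at about 60% in these data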;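 further: 0% = DMSO treated cells and 100% = gossypol at 36 µM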
Target sequence (Q15788 whole entry, looked up, the tested form may be a part): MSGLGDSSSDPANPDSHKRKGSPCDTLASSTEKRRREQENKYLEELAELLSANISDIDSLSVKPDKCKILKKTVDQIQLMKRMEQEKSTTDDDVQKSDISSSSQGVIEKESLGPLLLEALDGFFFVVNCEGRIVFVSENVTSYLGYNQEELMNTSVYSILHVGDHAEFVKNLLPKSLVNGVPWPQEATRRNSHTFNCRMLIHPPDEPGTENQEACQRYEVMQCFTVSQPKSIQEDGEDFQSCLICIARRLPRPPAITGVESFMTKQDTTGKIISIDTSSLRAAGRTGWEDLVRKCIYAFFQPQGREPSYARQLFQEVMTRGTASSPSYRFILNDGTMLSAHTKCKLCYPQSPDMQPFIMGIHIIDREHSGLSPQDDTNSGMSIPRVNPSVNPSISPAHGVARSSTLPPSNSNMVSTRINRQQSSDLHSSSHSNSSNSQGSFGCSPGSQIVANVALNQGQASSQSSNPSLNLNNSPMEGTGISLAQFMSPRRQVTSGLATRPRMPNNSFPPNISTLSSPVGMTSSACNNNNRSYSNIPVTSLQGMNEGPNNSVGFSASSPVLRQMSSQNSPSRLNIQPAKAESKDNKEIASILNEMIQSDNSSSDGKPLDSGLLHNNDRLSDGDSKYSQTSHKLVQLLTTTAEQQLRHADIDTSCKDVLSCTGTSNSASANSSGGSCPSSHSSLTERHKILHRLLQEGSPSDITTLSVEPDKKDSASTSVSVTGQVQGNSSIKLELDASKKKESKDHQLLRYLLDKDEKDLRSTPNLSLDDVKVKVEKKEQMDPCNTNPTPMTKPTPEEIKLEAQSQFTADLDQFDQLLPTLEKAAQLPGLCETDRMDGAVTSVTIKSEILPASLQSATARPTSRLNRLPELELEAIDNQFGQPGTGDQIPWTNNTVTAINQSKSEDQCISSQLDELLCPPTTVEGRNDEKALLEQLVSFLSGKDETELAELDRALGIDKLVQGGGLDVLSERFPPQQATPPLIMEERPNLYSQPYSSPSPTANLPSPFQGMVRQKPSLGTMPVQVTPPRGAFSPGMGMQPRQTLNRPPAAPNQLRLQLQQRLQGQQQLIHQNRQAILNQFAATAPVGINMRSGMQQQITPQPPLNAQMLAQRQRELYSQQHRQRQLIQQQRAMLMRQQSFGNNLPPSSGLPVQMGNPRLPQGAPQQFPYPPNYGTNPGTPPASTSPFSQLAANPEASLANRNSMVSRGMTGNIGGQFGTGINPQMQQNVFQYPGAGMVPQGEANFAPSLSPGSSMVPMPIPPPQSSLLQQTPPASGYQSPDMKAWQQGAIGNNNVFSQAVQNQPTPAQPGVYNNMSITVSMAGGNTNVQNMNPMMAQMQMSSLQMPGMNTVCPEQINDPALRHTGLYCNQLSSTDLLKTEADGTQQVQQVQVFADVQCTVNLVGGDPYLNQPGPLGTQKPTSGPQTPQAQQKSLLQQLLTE
NCOA3 inh: human NCOA3 inhibition. Q9Y6Q9. HEK293 GAL4-SRC3 luciferase reporter, luminescence. inhibition, % at 3.6 µM. 0.17% of 360,000 active. AID 588352;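 active means inhibition above a per-campaign cutoff, the mean of all compounds plus 3 SD, cut at about 60% in these data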;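 further: 0% = DMSO-treated cells and 100% = gossypol-treated cells at 36 µM; higher means less SRC3-driven luciferase light from the GAL4 reporter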
NCOA2 inhibitor: human SRC2 (NCOA2) inhibition | 0.17% of 370,000 active | HEK293 GAL4-SRC2 luciferase reporter, luminescence | inhibition, % at 9 µM;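 active means inhibition above the mean inhibition of all tested compounds plus 3 SD, set per campaign, cut at about 52% in these data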;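 further: 0% = DMSO treated cells and 100% = cells given Gossypol at 36 µM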
NR2F2 inh: blocks human COUP-TFII nuclear receptor. AID 686940. inhibition, % at 8.6 µM. HEK293T NGFI-A luciferase reporter, luminescence. 0.7% of 370,000 active;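 active means inhibition above a per-plate cutoff, mean inhibition of test wells between control levels plus 3 SD, cut at about 38% in these data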;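 further: cells cotransfected with COUP-TFII expression vector driving the NGFI-A reporter; 0% = median of COUP-TF2 test wells and 100% = reporter-only cells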
LRH-1 inv ag: inverse agonists of human LRH-1 (NR5A2). O00482. HEK293T StAR-luciferase reporter, LRH-1 transfected, 24 h. inhibition, % at 3.6 µM. 0.13% of 360,000 active;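 active means inhibition above the mean inhibition of all tested compounds plus 3 SD, cut at about 73% in these data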;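 further: 0% = DMSO wells and 100% = reporter-only cells lacking LRH-1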
Gal4-VP16 ctr: inhibits VP16 reporter, flagging COUP-TFII antagonist hits. shares compounds with NR2F2 inh. inhibition, % at 8.5 µM. 25% of 2,500 active. HEK293 Gal4-VP16 luciferase reporter, luminescence; in the data active means inhibition above about 13%
COUP-TFII conf: COUP-TFII (NR2F2) inhibition, confirmation assay; shares compounds with NR2F2 inh; HEK293 NGFI-A luciferase reporter, luminescence; inhibition, % at 8.5 µM; 45% of 2,500 active; AID 687008;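 active means mean inhibition over three repeats above a set limit taken from the earlier primary screen, cut at about 38% in these data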;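 further: 100% = cells given the luciferase reporter alone without the COUP-TF2 vector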
Active calls of the source: *.

`O=C(Nc1cccc(Br)c1)c1ccc(CN2CCc3ccccc3C2)cc1` gave SRC1 inh 10, NCOA3 inh 0, NCOA2 inhibitor 22, NR2F2 inh 53*, LRH-1 inv ag 30, Gal4-VP16 ctr -24 and COUP-TFII conf 32.
Screening CCCCCCCCCCn1c2c(c(=N)c3c1CCC3)CCC2 returned SRC1 inh 70*, NCOA3 inh 79*, NCOA2 inhibitor 27, NR2F2 inh 81*, LRH-1 inv ag 96*, Gal4-VP16 ctr 21* and COUP-TFII conf 79*.
CS(=O)(=O)N1CCc2cc(-c3csc(NC(=O)Cc4cccs4)n3)ccc21 was read as SRC1 inh 11, NCOA3 inh 30, NCOA2 inhibitor -8, NR2F2 inh 66*, LRH-1 inv ag 43, Gal4-VP16 ctr -4 and COUP-TFII conf 35.
Screening C=CCN1C(=O)[C@H](CC(=O)N2CCOCC2)[C@@]2(C(=O)OCC)CCCC=C12 returned NCOA2 inhibitor 7 and NR2F2 inh 1.
`CCOC(=O)C1CCN(c2cc(C)nc3ccc(OC)cc23)CC1` gave SRC1 inh 5, NCOA3 inh 27, NCOA2 inhibitor 23, NR2F2 inh 42*, LRH-1 inv ag 18, Gal4-VP16 ctr 2 and COUP-TFII conf 7.
Screening C#CCNC(=O)c1cnn(-c2ccccc2)c1N returned NCOA2 inhibitor -5 and NR2F2 inh -14.
Cc1ccc(NS(=O)(=O)c2ccc3c(c2)n(C)c(=O)n3C)c(C)c1 was read as SRC1 inh 4, NCOA3 inh 11, NCOA2 inhibitor -24, NR2F2 inh -1 and LRH-1 inv ag 9.
For CC1CCN(C2=NC(=O)/C(=C/c3ccccc3F)S2)CC1 the results were SRC1 inh 28, NCOA3 inh 44, NCOA2 inhibitor 54*, NR2F2 inh 63*, LRH-1 inv ag 29, Gal4-VP16 ctr -117 and COUP-TFII conf -46.
CCCc1c(-c2ccccc2OC)ncn1CCc1ccccc1OC was read as NCOA2 inhibitor 9 and NR2F2 inh 31.
O=C(c1ccc(O)c(Br)c1)c1cc(Br)ccc1O was read as SRC1 inh -9, NCOA3 inh 12, NCOA2 inhibitor -1, NR2F2 inh 3 and LRH-1 inv ag -21.
Screening Cc1cccc(-n2ncc3c2CCCC3NC(=O)c2ccncc2)c1C (centres undefined) returned SRC1 inh 31, NCOA3 inh 18, NCOA2 inhibitor 5, NR2F2 inh 64*, LRH-1 inv ag 49, Gal4-VP16 ctr 2 and COUP-TFII conf 49*.
CCN(CCc1ccccc1)c1ccc2c(c1)C1CC2CCN1C(=O)OCc1ccccc1 (centres undefined) was read as SRC1 inh -4, NCOA3 inh -38, NCOA2 inhibitor -14, NR2F2 inh -6 and LRH-1 inv ag -3.
For O=C(Nc1ccc(OCCO)cc1)c1csc([C@@H]2O[C@H](CO)[C@H](O)[C@H](O)[C@H]2O)n1 the results were SRC1 inh -6, NCOA3 inh -4, NCOA2 inhibitor -15, NR2F2 inh 2 and LRH-1 inv ag 3.
`CN(CC(=O)Nc1ccccc1Cl)C(=O)c1cccc(S(=O)(=O)N2CCN(Cc3ccccc3)CC2)c1` gave SRC1 inh 4, NCOA3 inh 24, NCOA2 inhibitor 10, NR2F2 inh 48*, LRH-1 inv ag 21, Gal4-VP16 ctr 1 and COUP-TFII conf 35.
`CCOc1ccc(CCNC(=O)c2cc3sccc3n2CC)cc1OC` gave NCOA2 inhibitor 12, NR2F2 inh 57*, Gal4-VP16 ctr -10 and COUP-TFII conf 20.
Screening CN(CC(=O)Nc1ccc(Cl)cc1)C(=O)c1cccc(S(=O)(=O)N2CCN(Cc3ccccc3)CC2)c1 returned SRC1 inh 8, NCOA3 inh -7, NCOA2 inhibitor 20, NR2F2 inh 37*, LRH-1 inv ag 11, Gal4-VP16 ctr 1 and COUP-TFII conf 5.
For COc1cccc(CNc2nc(NCC3CC3)nc3ccsc23)c1 the results were SRC1 inh 17, NCOA3 inh 4, NCOA2 inhibitor 6, NR2F2 inh 43*, LRH-1 inv ag 24, Gal4-VP16 ctr -1 and COUP-TFII conf 20.
`COc1ccc(-c2c[n+]3c(n2-c2ccc(C)cc2)CCCCC3)cc1` gave SRC1 inh 35, NCOA3 inh 58, NCOA2 inhibitor 22, NR2F2 inh 71*, LRH-1 inv ag 72, Gal4-VP16 ctr 10 and COUP-TFII conf 61*.
For COc1ccc(NC(=O)CN(C)C(=O)c2cccc(S(=O)(=O)N3CCN(c4ccc(F)cc4)CC3)c2)cc1 the results were SRC1 inh -4, NCOA3 inh 17, NCOA2 inhibitor 24, NR2F2 inh 46*, LRH-1 inv ag 14, Gal4-VP16 ctr -2 and COUP-TFII conf 17.
Screening Cc1cnc(C=NNC(N)=S)c2cccc(N)c12 returned SRC1 inh -4, NCOA3 inh -5, NCOA2 inhibitor -3, NR2F2 inh -7 and LRH-1 inv ag 1.
`c1ccc(CN2CCC(Nc3ncnc4sccc34)CC2)cc1` gave SRC1 inh 17, NCOA3 inh 15, NCOA2 inhibitor -3, NR2F2 inh 1 and LRH-1 inv ag -1.
For O=C(C[n+]1ccc(C(=O)NCc2ccccc2)cc1)c1ccc2c(c1)OCCO2 the results were SRC1 inh 10, NCOA3 inh 4, NCOA2 inhibitor 11, NR2F2 inh -12 and LRH-1 inv ag 22.
Screening C(=C\c1ccc2ccccc2n1)/c1ccccc1 returned SRC1 inh -83, NCOA3 inh -35, NCOA2 inhibitor 21, NR2F2 inh -22 and LRH-1 inv ag -74.
Screening CC(C)c1ccc(/C=C/C(=O)Nc2ccc(CN3CCOCC3)cc2)cc1 returned SRC1 inh 5, NCOA3 inh 16, NCOA2 inhibitor 8, NR2F2 inh 14 and LRH-1 inv ag -2.
`O=C(Nc1ccc2c(c1)OCO2)c1ccc(Br)c(S(=O)(=O)N2CCCC2)c1` gave SRC1 inh -3, NCOA3 inh 2, NCOA2 inhibitor 1, NR2F2 inh 43*, LRH-1 inv ag -20, Gal4-VP16 ctr -34 and COUP-TFII conf -14.
Screening CCN(CC)C(=O)CC[C@@H]1CC[C@]2(CCCN(Cc3cccnc3)C2)O1 returned NCOA2 inhibitor 9 and NR2F2 inh 10.
`O=C(c1ccc(CNS(=O)(=O)c2ccccc2)cc1)N1CCN(Cc2ccccc2)CC1` gave SRC1 inh 19, NCOA3 inh 19, NCOA2 inhibitor 27, NR2F2 inh 58*, LRH-1 inv ag 38, Gal4-VP16 ctr -4 and COUP-TFII conf 16.
`COc1cccc(CN(C)C(=O)c2cc(COc3ccc(-n4cncn4)cc3)on2)c1` gave SRC1 inh 14, NCOA3 inh 26, NCOA2 inhibitor 14, NR2F2 inh 38*, LRH-1 inv ag -8, Gal4-VP16 ctr -4 and COUP-TFII conf -1.
Screening O=C(c1ccccc1)c1sc(N2CCCCCC2)nc1-c1ccccc1 returned SRC1 inh -3, NCOA3 inh 16, NCOA2 inhibitor 19, NR2F2 inh -11 and LRH-1 inv ag -4.
